Laboratory results published in PubChem BioAssay (NCI).
Values joined by “and” are separate entries in the source; they are usually repeats but may differ in a detail not shown here. Equal entries are not always repeated. About 83,000 compounds went through this panel and 20% of them were active in at least one assay; those are over-represented in the sample as a whole.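 Growth was measured after 48 h exposure to one concentration of compound in 96-well plates. Values under 10 count as active.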 Active and inactive are the calls of the source.

Experiments:
Assay in all cases: NCI-60 one-dose screen, 48 h (100 = growth as untreated, 0 = no growth, -100 = all killed)
Settings in all cases: 10 µM unless noted
NCI-H23 lung = system: NCI-H23 lung
NCI-H226 lung = system: NCI-H226 lung
NCI-H322M lung = system: NCI-H322M lung
HOP-62 NSCLC = system: HOP-62 NSCLC
NCI-H460 lung = system: NCI-H460 lung
HOP-92 NSCLC = system: HOP-92 NSCLC
NCI-H522 lung = system: NCI-H522 lung
A549/ATCC NSCLC = system: A549/ATCC NSCLC
786-0 renal = system: 786-0 renal
COLO 205 colon = system: COLO 205 colon
DU-145 prostate = system: DU-145 prostate
K-562 leukemia = system: K-562 leukemia
MALME-3M melanoma = system: MALME-3M melanoma
MDA-MB-231 breast = system: MDA-MB-231 breast
RXF 393 renal = system: RXF 393 renal
SF-268 CNS = system: SF-268 CNS
SF-295 CNS = system: SF-295 CNS
SF-539 CNS = system: SF-539 CNS
UACC-257 melanoma = system: UACC-257 melanoma
M14 melanoma = system: M14 melanoma

SMILES | growth (NCI-H23 lung) | growth (NCI-H226 lung) | growth (NCI-H322M lung) | growth (HOP-62 NSCLC) | growth (NCI-H460 lung) | growth (HOP-92 NSCLC) | growth (NCI-H522 lung) | growth (A549/ATCC NSCLC) | growth (786-0 renal) | growth (COLO 205 colon) | growth (DU-145 prostate) | growth (K-562 leukemia) | growth (MALME-3M melanoma) | growth (MDA-MB-231 breast) | growth (RXF 393 renal) | growth (SF-268 CNS) | growth (SF-295 CNS) | growth (SF-539 CNS) | growth (UACC-257 melanoma) | growth (M14 melanoma)
COc1c(F)cc(-n2c(C(=O)N3CC(F)C3)cc3cccnc32)cc1F | 94.1% (inactive) | 96.2% (inactive) | 95.1% (inactive) | 97.8% (inactive) | 106% (inactive) | 82.7% (inactive) | 91.2% (inactive) | 113% (inactive) | 103% (inactive) | 118% (inactive) | 106% (inactive) | 95.5% (inactive) | 121% (inactive) | 96.5% (inactive) | 107% (inactive) | 94.9% (inactive) | 102% (inactive) | 98% (inactive) | 102% (inactive) | 119% (inactive)
Cc1cccc(-c2nnc(SCC(=O)Nc3ncc(Cc4ccccc4)s3)n2N2C(=O)CSC2=S)c1 | 36.7% (inactive) | 31.5% (inactive) | 40.1% (inactive) | 30.3% (inactive) | 20% (inactive) | 8.49% (active) | 34.5% (inactive) | 7.99% (active) | 29.8% (inactive) | 66.6% (inactive) | 43.3% (inactive) | 77.6% (inactive) | 20.6% (inactive) | 10% (inactive) | 54.7% (inactive) | 78.3% (inactive) | 77.7% (inactive) | 36.6% (inactive) | 64.4% (inactive) | 51.1% (inactive)
COc1ccc(/C(C)=C(\c2ccc(OCCN3CCCCCC3)cc2)c2ccc(OC(=O)C3CCCCC3)cc2)cc1 | -74% (active) | -62.4% (active) | 5.75% (active) | -73.4% (active) | -65.6% (active) | -88.9% (active) | -67.6% (active) | -32.9% (active) | -84.2% (active) | -63% (active) | -12.1% (active) | -23.5% (active) | -81.2% (active) | -84.1% (active) | -83.1% (active) | -30.6% (active) | -90.3% (active) | -85.4% (active) | -71.4% (active) | -70.4% (active)
Cc1ccc(S(=O)(=O)OC[C@@]2(C)CC[C@]3(C)CC[C@]4(C)C(=C3C2)C=C[C@@H]2[C@@]3(C)CCCNC(C)(C)[C@@H]3CC[C@]24C)cc1 | 59.2% (inactive) | 66.8% (inactive) | 26.9% (inactive) | 53.7% (inactive) | -65.4% (active) | 28.6% (inactive) | -47.1% (active) | -38.2% (active) | -90.7% (active) | -78% (active) | -1.23% (active) | -28.1% (active) | 15.1% (inactive) | -43.7% (active) | -7.17% (active) | 74.7% (inactive) | 102% (inactive) | 1.1% (active) | 61.9% (inactive) | -64.9% (active)
CC(=O)N1N=C(c2ccc(Nc3nc(Nc4ccc(F)cc4)nc(Nc4ccc(Cl)cc4)n3)cc2)CC1c1ccc(N(C)C)cc1 (centres undefined) | 52.2% (inactive) | 42.3% (inactive) | 79.6% (inactive) | 109% (inactive) and 58.6% (inactive) | 44.9% (inactive) | 22.5% (inactive) | 47.8% (inactive) | 30.3% (inactive) | 113% (inactive) and 44.1% (inactive) | 51.2% (inactive) | 5.71% (active) | 23.8% (inactive) | 62.7% (inactive) | 51% (inactive) |  | 68.8% (inactive) | 1.56% (active) | 67.9% (inactive) | 46.8% (inactive) | 41.4% (inactive)
CCCCCCCCCCCCCCCC[N+](C)(C)CCN(Cc1ccc(OC)cc1)c1ncccn1 | 41.5% (inactive) | 48.3% (inactive) and 60.2% (inactive) | -81.8% (active) and 74.2% (inactive) | -100% (active) and 65.2% (inactive) | -84.1% (active) and 67.4% (inactive) | -66.1% (active) and 15.6% (inactive) | -91.2% (active) and 23.4% (inactive) | -86.1% (active) and 54.4% (inactive) | -33.7% (active) and 61.9% (inactive) | -100% (active) and 33.1% (inactive) | -100% (active) and 69.4% (inactive) | 35.5% (inactive) | -70.3% (active) and 43.8% (inactive) | -82.5% (active) and 47.1% (inactive) | -58.4% (active) and -49.8% (active) | -92.9% (active) and 38% (inactive) | -90.6% (active) | -91.3% (active) and 71.2% (inactive) | 25.2% (inactive) and 28.7% (inactive) | -62.6% (active) and -17.7% (active)
COc1ccccc1/C=C/C(=O)/C=C/c1ccccc1OC | -26% (active) and 24.7% (inactive) | -30.6% (active) | 30.6% (inactive) and 38.9% (inactive) | -22.7% (active) and -19.7% (active) | 2.27% (active) and -3.65% (active) | -10.9% (active) and 33.9% (inactive) | -84.5% (active) and -58.5% (active) | -13.8% (active) and -7.39% (active) | -56.9% (active) and -47.8% (active) | -73.7% (active) and -57.9% (active) | -11.9% (active) and -11.3% (active) | 10.9% (inactive) | -33.8% (active) and 2.49% (active) | 17.5% (inactive) and 8.92% (active) | -87.5% (active) and -89.7% (active) | 8.73% (active) and 21.3% (inactive) | 10.4% (inactive) and -31% (active) | 3.38% (active) and -29.1% (active) | -29.2% (active) and 6.89% (active) | 8.11% (active) and -49.7% (active)
COc1cccc(NC(=O)c2sc3nc(C)c(C(O)c4ccccc4)cc3c2N)c1 (centres undefined) | 22.9% (inactive) | 55% (inactive) | 49.7% (inactive) | 32.5% (inactive) | 4.01% (active) | 58.6% (inactive) | 0.582% (active) | 22.4% (inactive) | 34.4% (inactive) | 5.41% (active) | 13.4% (inactive) | 6.52% (active) | 63.2% (inactive) | 9.72% (active) | 26.9% (inactive) | 38.5% (inactive) | 19.2% (inactive) | -5.58% (active) | 71.4% (inactive) | 13.9% (inactive)
O=C(Cc1ccc(F)cc1)c1ccccc1 | 103% (inactive) | 110% (inactive) | 99% (inactive) | 109% (inactive) | 108% (inactive) | 89.7% (inactive) | 101% (inactive) | 102% (inactive) | 97.6% (inactive) | 134% (inactive) | 127% (inactive) | 100% (inactive) | 107% (inactive) | 111% (inactive) | 118% (inactive) | 113% (inactive) | 117% (inactive) | 113% (inactive) | 114% (inactive) | 105% (inactive)
Nc1ncnc2c1C(c1ccc([N+](=O)[O-])cc1)c1sc3c(F)cccc3c1O2 (centres undefined) | 86.8% (inactive) | 62.9% (inactive) | 93.6% (inactive) | 116% (inactive) | 89.4% (inactive) | 107% (inactive) | 84.3% (inactive) | 99.9% (inactive) | 103% (inactive) | 109% (inactive) | 93.1% (inactive) | 83.4% (inactive) | 104% (inactive) | 84.4% (inactive) | 101% (inactive) | 98.7% (inactive) | 106% (inactive) | 96% (inactive) | 121% (inactive) | 112% (inactive)
CCOC(=O)CCCn1c(-c2ccccc2)cc(-c2ccccc2)c(C#N)c1=O | 83.5% (inactive) | 89.5% (inactive) | 97.8% (inactive) | 93.7% (inactive) | 65.4% (inactive) | 48.3% (inactive) | 70.1% (inactive) | 84.3% (inactive) | 88.8% (inactive) | 98.4% (inactive) | 97.1% (inactive) | 81.8% (inactive) | 108% (inactive) | 86.8% (inactive) | 79.2% (inactive) | 88.4% (inactive) | 69.2% (inactive) | 81.5% (inactive) | 90.5% (inactive) | 86.8% (inactive)
O=S(=O)(O)c1ccc(N=Nc2ccc(N=Nc3cccc4ccccc34)c(S(=O)(=O)O)c2)cc1 | 91.5% (inactive) | 90.1% (inactive) | 102% (inactive) | 107% (inactive) | 98.9% (inactive) | 83.4% (inactive) | 103% (inactive) | 109% (inactive) | 107% (inactive) | 100% (inactive) | 109% (inactive) | 104% (inactive) | 107% (inactive) | 80.3% (inactive) | 119% (inactive) | 106% (inactive) | 106% (inactive) | 102% (inactive) | 107% (inactive) | 99.5% (inactive)
NNCCc1ccccc1 | 103% (inactive) and 88.8% (inactive) | 93.3% (inactive) and 75.7% (inactive) | 95.2% (inactive) | 104% (inactive) and 103% (inactive) | 115% (inactive) and 105% (inactive) | 83.1% (inactive) and 102% (inactive) | 92.1% (inactive) and 94.1% (inactive) | 108% (inactive) and 90.5% (inactive) | 95.2% (inactive) and 106% (inactive) | 96.5% (inactive) and 103% (inactive) | 122% (inactive) and 108% (inactive) | 91.5% (inactive) and 105% (inactive) | 82.1% (inactive) | 93.4% (inactive) and 83.5% (inactive) | 122% (inactive) and 80.3% (inactive) | 108% (inactive) and 96.1% (inactive) | 106% (inactive) and 92% (inactive) | 96.9% (inactive) | 121% (inactive) | 101% (inactive) and 96.1% (inactive)
